Tested on: Perkinsus marinus PRA240
Experiment: ATP content (proliferation) relative to DMSO control; higher = more parasite growth (less inhibition)
Details: 20 µM; 4 days
Description: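 Perkinsus marinus PRA240 trophozoites (2-5x10^6 cells/ml, 100 µl, 96-well) were exposed once to MMV Malaria Box compounds at 20 µM (0.1% DMSO) in triplicate. ATP content (ATPlite bioluminescence) was read at day 4 post-exposure and normalised to DMSO + cells control wells (100% activity). Compounds were identified by joining plate and well to the Malaria Box list.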

Structure (SMILES) | ATP content
CCCCc1c(C)nc2c(OC)cccc2c1O | 37.3%
COCCNC(=O)c1ccc(OC2CCN(Cc3ccc(F)c(F)c3)CC2)c(Cl)c1 | 86.4%
O=C(Cc1ccccc1)NC(c1ccc(Cl)cc1)c1c(O)ccc2ccccc12 (stereo not given) | 36%
CCOC(=O)c1cnc2ccc(OC)cc2c1NCc1ccccc1 | 69.3%
CCc1ccc(CNCC(O)c2ccccc2)cc1 (stereo not given) | 60.8%
CCn1c(SCC(=O)Nc2cc(C(F)(F)F)ccc2Cl)nc2ccccc2c1=O | 102%
COc1ccc(CCN2C(=O)c3[nH]nc(-c4cc(Cl)c(C)cc4O)c3C2c2ccccc2F)cc1 (stereo not given) | 91.4%
CN1CCN(c2nc(Nc3ccc(O)cc3)nc3ccccc23)CC1 | 114%
COc1cccc(Nc2nc(NCCO)c3ccccc3n2)c1 | 77.5%
Cc1cc(NC(=O)c2cccc(C(F)(F)F)c2)n(-c2nc(-c3ccc4c(c3)OCO4)cs2)n1 | 144%
Cn1c(C(=O)c2cccc3ccccc23)nc2ccccc21 | 55.5%
CCOc1cc2c(cc1OCC)C(c1cc(Cl)c(O)c(OCC)c1)NCC2 (stereo not given) | 97.3%
COc1ccccc1C(=O)ON=C(N)Cc1cccc2ccccc12 | 148%
COc1ccc(C2Sc3ccccc3N=C3C2=C(O)c2ccccc23)cc1 (stereo not given) | 46.2%
COc1cc(OC)cc(N2C(=O)N(Cc3ccc(C(C)(C)C)cc3)c3ccccc3S2(=O)=O)c1 | 130%
Cc1ccccc1OCCSc1nc2ccc(NC(=O)c3cccs3)cc2s1 | 30.1%
COCCNCC(O)Cn1c2ccc(Cl)cc2c2cc(Cl)ccc21 (stereo not given) | 143%
COc1cccc(O)c1CN1CCC2(CCCN(Cc3ccc(F)cc3)C2)C1 (stereo not given) | 70.7%
CCOc1cc2c(cc1OCC)C(c1cc(Cl)ccc1O)NCC2 (stereo not given) | 91.6%
COc1ccc(C(=O)NC(c2ccccc2Cl)c2cc(Cl)c3cccnc3c2O)cc1 (stereo not given) | 29.8%
FC(F)(F)c1ccc(Nc2nnnc3ccccc23)cc1 | 44%
CCOC(=O)c1cnc2ccc(OC)cc2c1Nc1ccc(N2CCN(C)CC2)cc1 | 106%
CC(C)(C)C(=O)Nc1ccc(C(=O)Nc2cccc(-c3nc4ccccc4[nH]3)c2)cc1 | 67.7%
O=C1c2ccccc2C2=Nc3ccccc3SC(c3cccc(F)c3)C12 (stereo not given) | 36.8%
CCOc1cc(Cl)c(C(C)NC(=O)c2ccccc2)cc1OCC (stereo not given) | 91.1%

Structure (SMILES) | ATP content
CCN(CC)c1ccc(NC(=O)c2cccs2)cc1 | 64%
CCCC(c1nnnn1C1CCCCC1)N1CCN(C(=O)c2ccco2)CC1 (stereo not given) | 115%
COc1ccc2nc(C)cc(Nc3ccccc3O)c2c1 | 163%
COc1ccc(OC)c(C2C3=C(CC(C)(C)CC3=O)N(c3ccc(Cl)c(Cl)c3)C3=C2C(=O)CC(C)(C)C3)c1 | 161%
CCOc1ccc(CCNC(=O)c2cccs2)cc1OCC | 67.6%
CC(O)(c1ccc(Cl)cc1)C(CN1CCCCC1)c1ccccc1 (stereo not given) | 79.2%
FC(F)(F)c1cccc(CNC2CCN(CCc3ccccc3)CC2)c1 | 95.6%
N=c1c2ccccc2nnn1-c1cccc(C(F)(F)F)c1 | 67.7%
COc1ccc(Nc2cc(C)nc(NCc3ccccc3)n2)cc1 | 93.8%
CN(C)CCCNCc1ccc(-c2ccc(F)c(Cl)c2)o1 | 123%
CN(C)c1ccc(N2C(N)=NC(N)=NC2(C)C)cc1 | 114%
Cc1cc(Nc2ccc(OCc3ccccc3)cc2)nc2cc(O)ccc12 | 4.92%
COc1ccc(C(O)(CCC(C)C)C(CN2CCOCC2)c2ccc(Cl)cc2)cc1 (stereo not given) | 91.9%
COc1ccc2nc(C)cc(Nc3cccc(O)c3)c2c1 | 109%
CC(C)CCNCC(O)Cn1c2ccccc2c2ccccc21 (stereo not given) | 140%
CCOc1c(Cl)cc(CNCC(O)c2ccccc2)cc1OC (stereo not given) | 105%
OC1=C2C(=Nc3ccccc3SC2c2ccc(Br)cc2)c2ccccc21 (stereo not given) | 45.9%
CCCCc1ccc(NS(=O)(=O)c2cc3c4c(c2)CCN4C(=O)CC3)cc1 | 115%
O=C(Nc1ccccc1O)c1ccc(Oc2cccc(C(=O)Nc3ccccc3O)c2)cc1 | 30.4%
CCOc1cccc(C(=O)Nc2ccc(-c3nc4ccccc4[nH]3)cc2)c1 | 143%
Cc1cccc(N2C(=O)C3C(C2=O)C2(c4ccccc4)C(=O)C3(c3ccccc3)C(c3ccc4c(c3)OCO4)=C2c2ccc3c(c2)OCO3)c1 (stereo not given) | 110%
COc1ccc2nc(C)cc(Nc3ccc(Cl)cc3)c2c1 | 103%
COc1ccc(C)c2sc(N(Cc3cccnc3)C(=O)c3ccc(C#N)cc3)nc12 | 87.4%
CCCCCCn1c(=N)n(CC(O)COc2cccc(C)c2)c2ccccc21 (stereo not given) | 96.7%
COc1ccc(Nc2nc(NN=Cc3ccc(O)cc3)nc(Nc3ccc([N+](=O)[O-])cc3)n2)cc1 | 39.1%

Structure (SMILES) | ATP content
COc1ccc2sc(N(Cc3cccnc3)C(=O)c3ccc(C#N)cc3)nc2c1 | 111%
Cc1ccc2c(C)nc(Nc3nc(C)cc(-c4ccccc4)n3)nc2c1 | 93%
Cc1ccc(C(=O)c2oc3ccc4c(C)cc(=O)oc4c3c2C)cc1 | 123%
CCOC(=O)c1cnc2c(C)cccc2c1Nc1ccc(C(C)=O)cc1 | 122%
OC(CNCc1ccccc1)Cn1c2ccccc2c2ccccc21 (stereo not given) | 105%
Cc1ccc(C2CC(C(F)(F)F)n3nc(C(=O)N4CCN(C(c5ccccc5)c5ccccc5)CC4)cc3N2)cc1 (stereo not given) | 144%
CCOc1ccccc1CN1CCc2nc3cc(C(C)(C)C)nn3c(O)c2C1 | 51.7%
FC(F)(F)c1cccc(Nc2nc(-c3ccccc3)nc3ncccc23)c1 | 108%
CN1C=C(c2ccc3ccccc3n2)C(c2c[nH]c3ccccc23)c2ccccc21 (stereo not given) | 108%
Nc1ccc(-c2nc3cc(Oc4ccc(Oc5ccc6[nH]c(-c7ccc(N)cc7)nc6c5)cc4)ccc3[nH]2)cc1 | 74.1%
OC(CNC1CCCCC1)Cn1c2ccc(I)cc2c2cc(I)ccc21 (stereo not given) | 4.02%
COc1ccc(C(=O)NC(c2ccc(Cl)cc2Cl)c2cc(Cl)c3cccnc3c2O)cc1 (stereo not given) | 96.4%
c1ccc(CNc2nc(Nc3ccccc3)nc3ccccc23)cc1 | 75.4%
COc1ccc(CNC2CCN(c3ccc(NC(=O)c4cccc(Cl)c4)cc3)CC2)cc1OC | 102%
CCCc1c(C)nc2ccccc2c1O | 28.8%
CCN1CCN(c2cc(C)c3cc(NC(=O)c4ccc(OC)c(OC)c4)ccc3n2)CC1 | 91.6%
CCOc1ccc(-n2cc(-c3ccccc3)c3c(SCc4cc(C)ccc4C)ncnc32)cc1 | 171%
COc1ccc(C(=O)C(CCC(CNC(C)(C)C)C(=O)c2ccc(OC)cc2)CNC(C)(C)C)cc1 (stereo not given) | 120%
O=C(Nc1ccc(N2CCCCC2)c(Cl)c1)c1ccc(Br)o1 | 33.7%
O=C(Nc1ccc(C23CC4CC(CC(c5ccccc5)(C4)C2)C3)cc1)c1cccs1 | 68.7%
CCC(O)c1ccc(Br)cc1NC(=O)c1cccc(Cl)c1 (stereo not given) | 127%
O=C(Nc1cccc(C(F)(F)F)c1)c1cc(Cl)ccc1O | 2.99%
COC(=O)c1ccc(C2C3=C(O)CC(c4ccc(F)cc4)CC3=Nc3ccccc3N2C(=O)c2ccccc2)cc1 (stereo not given) | 105%
CC1CCCCN1CCCNC(=O)c1ccc2c(c1)sc1nc(-c3ccc(F)cc3)cn12 (stereo not given) | 133%
COc1ccc(N2CCN(C(CNC(=O)C3CCCCC3)c3ccc4c(c3)OCO4)CC2)cc1 (stereo not given) | 114%

— the supplement of paper PMC4206467
